From PubChem BioAssay AID504847 (National Center for Advancing Translational Sciences (NCATS), 2011)
Among all 400,000 compounds or so, about 3,700 (0.93%) were called active. Roughly 3% stayed inconclusive and do not appear here. Shown is part of a subset that was picked to be rich in actives. Values without a mark were called inactive. The call rests on the fitted dose curve; in most records, active means well fitted inhibition curve with a large enough effect; inconclusive means small, poorly fitted or top-dose-only effect, or another doubt; inactive means no such curve, though single readings can be large or run the other way.

What follows are compounds tested against Vitamin D3 receptor (Homo sapiens) (UniProt P11473) (assay: Inhibitors of the vitamin D receptor (VDR): qHTS). Conditions: VDR-SRC2-3 peptide fluorescence polarization, 2 h; max response, negative = inhibition: active compounds read low.
Excerpt: The vitamin D receptor (VDR) is a ligand-activated transcription factor and is partially responsible for the regulation of the endocrine system. This includes the transcriptional regulation of genes involved in the production of the parathyroid hormone (PTH) and the regulation of the blood calcium level. High levels of PHT can cause hypercalcemia in the case of primary and tertiary hyperparathyroidism. The VDR-mediated gene regulation, activated by its ligand 1,25-dihydroxyvitamin D3 (1,25-(OH)2D3), is governed by the recruitment of coactivators. Our hypothesis is that small molecules, with the ability to inhibit the interaction between VDR and certain coactivators, are able to selectively modulate VDR-mediated transcription. Our long term objective is the application these VDR-coactivator inhibitors to study the role of VDR-coactivator binding for specific VDR regulated genes. Ultimately, these molecules can be developed into new treatments for hypercalcemic hyperparathyroidism. No small molecule or non-peptide inhibitors are known for the VDR-coactivator interaction.
In a collaboration between the University of Wisconsin, Milwaukee and the NIH Chemical Genomics Center (NCGC) a HTS-compatible enzymatic assay was developed. The assay uses fluorescence polarization as its read-out to measure the inhibition between VDR and coregulator peptide SRC2-3 exerted by small molecules. This assay was used to screen the NIH Molecular Libraries Small Molecule Repository (MLSMR).
NIH Chemical Genomics Center [NCGC]
NIH Molecular Libraries Probe Centers Network [MLPCN]
Assay Submitter (PI): Alexander Arnold, University of Wilwaukee
Both solutions are kept at 4 deg C and protected from light and dispensed using a Kalypsys dispenser. Then 23nl of compounds and controls are added with Kalypsys pintool. […] Plate is centrifuged at 1000 RPM for 15 seconds to remove any residual bubbles. The plate is then incubate at ambient room temperature for 2 hours.
On the % scale 0 is the no-effect control and ±100 the full control effect; potency means the concentration at half of the fitted maximal effect.

Vitamin D3 receptor (Homo sapiens), sequence (P11473 whole entry, looked up): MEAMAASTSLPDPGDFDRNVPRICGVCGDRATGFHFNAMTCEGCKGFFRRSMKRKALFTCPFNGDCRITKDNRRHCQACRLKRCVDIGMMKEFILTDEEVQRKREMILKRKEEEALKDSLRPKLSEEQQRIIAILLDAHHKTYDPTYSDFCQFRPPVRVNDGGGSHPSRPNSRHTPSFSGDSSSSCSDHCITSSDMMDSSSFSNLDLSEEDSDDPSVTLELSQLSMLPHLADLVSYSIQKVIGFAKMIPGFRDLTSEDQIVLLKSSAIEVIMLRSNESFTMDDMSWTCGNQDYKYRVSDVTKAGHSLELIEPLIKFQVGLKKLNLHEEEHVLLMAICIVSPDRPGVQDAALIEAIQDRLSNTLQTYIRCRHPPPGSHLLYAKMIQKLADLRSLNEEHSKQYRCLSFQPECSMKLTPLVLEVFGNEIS

For `C[C@]12CC[C@@H]3c4ccc(O)cc4C[C@@H](CCCCCCCCCS(=O)CCCC(F)(F)C(F)(F)F)C3[C@@H]1CC[C@@H]2O` (stereo not given in full), which max response, negative = inhibition is on record?
The max response, negative = inhibition was -2.01%.

`O=C(NCc1ccccc1)c1cccc(NC(=O)N2CCSc3ncccc32)c1` was tested. Which max response, negative = inhibition did it give?
Its max response, negative = inhibition is 4.27%.

For `O=C(Nc1nc2ccc(F)cc2s1)c1nc(SCc2ccccc2F)ncc1Cl`, which max response, negative = inhibition is on record?
Its max response, negative = inhibition is -2.57%.

How did the max response, negative = inhibition turn out when `Cc1ccc2nc(CNC(=O)c3ccccc3)[nH]c2c1` was run?
Its max response, negative = inhibition is 11.1%.

With `COC(=O)c1sc(=S)n(-c2ccccc2)c1N` as the compound, how does the Potency read?
The Potency was 79.4 µM (active).

For `Oc1c(C(c2ccccn2)N2CCOCC2)ccc2cccnc12` (stereo not given), which Potency is on record?
The Potency was 17.8 µM (active).

`C=CCOc1ccc(/C=N/NC(=O)C(C)Sc2ccccn2)cc1OCC` (stereo not given) was tested. Which max response, negative = inhibition did it give?
The max response, negative = inhibition was -3.04%.

`CCC1CN(S(=O)(=O)c2cc(-c3cc(C)no3)ccc2C)c2cc(C)ccc2O1` (stereo not given) was tested. Which max response, negative = inhibition did it give?
Its max response, negative = inhibition is 10.7%.

With `Cc1ccc2nc(NC(=O)c3nc(SCc4ccccc4F)ncc3Cl)sc2c1` as the compound, how does the max response, negative = inhibition read?
Its max response, negative = inhibition is 1.04%.

`CCOc1ccc(NC(=O)CN(Cc2ccccc2)S(=O)(=O)c2ccc(Cl)cc2)cc1` was tested. Which max response, negative = inhibition did it give?
The max response, negative = inhibition was 3.79%.

With `Cc1csc(-c2coc3cc(O[C@@H]4O[C@H](CO)[C@@H](O)[C@@H](O)[C@H]4O)ccc3c2=O)n1` as the compound, how does the max response, negative = inhibition read?
Its max response, negative = inhibition is 9.43%.

For `Cc1cccc(Nc2cc(C)nc(-n3nc(C)cc3C)n2)c1`, which max response, negative = inhibition is on record?
Its max response, negative = inhibition is 8.15%.

How did the max response, negative = inhibition turn out when `COc1ccc(CCN=C2SCC(=O)N2Cc2ccccc2)cc1OC` was run?
The max response, negative = inhibition was 3.18%.

For `CCOc1ccc2nc(N3CCC(C(=O)Nc4cc(C)ccc4C)CC3)sc2c1`, which max response, negative = inhibition is on record?
Its max response, negative = inhibition is -0.819%.

How did the max response, negative = inhibition turn out when `CC1(C)OC2CO[C@]3(COS(N)(=O)=O)OC(C)(C)OC3C2O1` (stereo not given in full) was run?
Its max response, negative = inhibition is -14.1%.

How did the max response, negative = inhibition turn out when `Cc1ccc(C)c(N2CCN(S(=O)(=O)c3ccc4c(c3)C(C(C)C)C(=O)N4)CC2)c1` (stereo not given) was run?
Its max response, negative = inhibition is 8%.

With `C=CC(C1=CC(=O)C=CC1=O)c1ccc(O)cc1` (stereo not given) as the compound, how does the Potency read?
The Potency was 39.8 µM (active).

For `CCCN(CCC)CCCNC(=O)Cn1ncc2c3ccccc3n(Cc3ccccc3)c2c1=O`, which max response, negative = inhibition is on record?
Its max response, negative = inhibition is 11.1%.

Which max response, negative = inhibition does the source give for `O=C(c1cccc(F)c1)N1CCC2(CCCN(Cc3ccncc3)C2)CC1` here?
The max response, negative = inhibition was -10.4%.

How did the max response, negative = inhibition turn out when `CCc1ccc(OCCCn2c(CCCNC(=O)C3CCCCC3)nc3ccccc32)cc1` was run?
The max response, negative = inhibition was -1.15%.

`O=C(OCc1cc(Cl)ccc1OC(F)F)c1cccnc1` was tested. Which max response, negative = inhibition did it give?
Its max response, negative = inhibition is 3.25%.

How did the max response, negative = inhibition turn out when `COC1=CC(=O)OC(c2ccc(OC)cc2)C1` (stereo not given) was run?
Its max response, negative = inhibition is 6.19%.

How did the max response, negative = inhibition turn out when `COc1ccc(Cn2c(=O)[nH]c3cc(C(=O)N4CCN(C(=O)c5ccco5)CC4)ccc3c2=O)cc1` was run?
Its max response, negative = inhibition is -6.06%.

With `COc1ccccc1CNc1nccn(-c2ccc(F)cc2)c1=O` as the compound, how does the max response, negative = inhibition read?
Its max response, negative = inhibition is 6.76%.

For `N#Cc1c(-c2ccccc2)nc(SCc2cccc(C(F)(F)F)c2)[nH]c1=O`, which Potency is on record?
Its Potency is 79.4 µM (active).

Which max response, negative = inhibition does the source give for `O=[N+]([O-])c1ccccc1SNc1ccccn1` here?
Its max response, negative = inhibition is -25%.

For `Cc1cccc(C(CC(=O)NCC2(c3ccccc3)CCCC2)c2ccccc2)c1O` (stereo not given), which max response, negative = inhibition is on record?
Its max response, negative = inhibition is -3.18%.

For `Cc1cc(C(=O)CCl)c(C)n1CC1COc2ccccc2O1` (stereo not given), which Potency is on record?
The Potency was 89.1 µM (active).

With `CCOC(=O)C1=NOC(Cn2cc(C(C)=O)c(=O)[nH]c2=O)C1` (stereo not given) as the compound, how does the max response, negative = inhibition read?
The max response, negative = inhibition was 1.11%.

Which max response, negative = inhibition does the source give for `O=C(c1ccc2c(c1)C(=O)N(c1ccc(Cl)cc1)C2=O)N1CCN(c2ccccn2)CC1` here?
Its max response, negative = inhibition is -2.28%.

For `O=c1[nH]c2ccccc2n2c(-c3ccccc3)nnc12`, which Potency is on record?
Its Potency is 12.6 µM (active).

`Cc1cccc(NC(=O)CSc2nc(-c3ccco3)cc(C(F)(F)F)n2)c1C` was tested. Which max response, negative = inhibition did it give?
Its max response, negative = inhibition is -20.2%.

`CCN(CC)c1nn2c(=O)c(C(=O)NCCc3ccccc3)cnc2s1` was tested. Which max response, negative = inhibition did it give?
The max response, negative = inhibition was 2.65%.

With `O=C(/C=C/c1ccccc1)c1ccccc1O` as the compound, how does the Potency read?
The Potency was 17.8 µM (active).

How did the max response, negative = inhibition turn out when `COc1ccccc1CNC(=O)c1ccc(-n2c(C)cc3c2CCCC3)cc1` was run?
Its max response, negative = inhibition is 13.6%.

How did the Potency turn out when `O=C(Nc1ccccc1)c1nnsc1S(=O)(=O)c1ccc(Cl)cc1` was run?
The Potency was 25.1 µM (active).

`CC(C)c1ccc(S(=O)(=O)Nc2ccc(O)c(Sc3nc4ccccc4s3)c2)cc1` was tested. Which max response, negative = inhibition did it give?
The max response, negative = inhibition was -4.7%.

Which max response, negative = inhibition does the source give for `COc1ccccc1NC(=O)/C=C/C(N)=O` here?
Its max response, negative = inhibition is 1.2%.

With `COc1ccc(Cn2c(=O)n(-c3ccccc3C)c(=O)c3c4c(sc32)CN(C(C)=O)CC4)cc1` as the compound, how does the max response, negative = inhibition read?
Its max response, negative = inhibition is 7.19%.

`O=C(c1ccc(CSc2ccccc2)cc1)N1CCCCCC1` was tested. Which max response, negative = inhibition did it give?
Its max response, negative = inhibition is -7.06%.

`CCOC(=O)c1ccc(NC(=O)c2nc(SCc3ccc(F)cc3)ncc2Cl)cc1` was tested. Which max response, negative = inhibition did it give?
Its max response, negative = inhibition is -10.3%.

With `COc1ccc(OC)c(-n2c(-c3ccn[nH]3)n[nH]c2=S)c1` as the compound, how does the max response, negative = inhibition read?
Its max response, negative = inhibition is -3.11%.

`CCn1cc(C(=O)NCC2COc3ccccc3O2)c2cc(OC)c(OC)cc2c1=O` (stereo not given) was tested. Which max response, negative = inhibition did it give?
The max response, negative = inhibition was -12.1%.

Which Potency does the source give for `COc1ccccc1N1CCN(/N=C\C(Br)=C\c2ccccc2)CC1` here?
The Potency was 44.7 µM (active).

Which max response, negative = inhibition does the source give for `COc1ccc(S(=O)(=O)Nc2ccccc2C(=O)N2CCCC2)cc1C` here?
Its max response, negative = inhibition is 4.61%.

How did the max response, negative = inhibition turn out when `COc1cccc(-c2nnc3n(CCc4ccccc4)c(=O)c4ccccc4n23)c1O` was run?
Its max response, negative = inhibition is 17.6%.

For `C#CCN1C(=O)C(O)(CC(=O)c2cc(OC)ccc2OC)c2ccccc21` (stereo not given), which max response, negative = inhibition is on record?
Its max response, negative = inhibition is -3.89%.

Which Potency does the source give for `O=C(Nc1ccccc1-c1ccccc1)c1cccs1` here?
The Potency was 70.8 µM (active).

How did the max response, negative = inhibition turn out when `COc1ccc2oc(-c3ccc(C)c(NC(=O)c4sc5ccccc5c4Cl)c3)nc2c1` was run?
The max response, negative = inhibition was -13.7%.

How did the max response, negative = inhibition turn out when `COc1cc(C(=S)N2CCOCC2)cc(OC)c1OC(=O)c1cc([N+](=O)[O-])cc([N+](=O)[O-])c1` was run?
The max response, negative = inhibition was -18.9%.

With `O=C1c2ccccc2C(=O)N1c1ccc(S(=O)(=O)N2CCOCC2)c2ccccc12` as the compound, how does the max response, negative = inhibition read?
The max response, negative = inhibition was -4.23%.

Which Potency does the source give for `COCCNC(=S)Nc1cc(S(=O)(=O)N2CCOCC2)ccc1N1CCCCC1` here?
The Potency was 35.5 µM (active).

How did the max response, negative = inhibition turn out when `CCOCCCNC(=O)c1cn(CC)c2ccc(S(=O)(=O)N3CCc4ccccc4C3)cc2c1=O` was run?
The max response, negative = inhibition was -6.66%.

`CC(NC(=O)c1cc2c(=O)n3ccccc3nc2n(C(C)C)c1=N)c1ccccc1` (stereo not given) was tested. Which max response, negative = inhibition did it give?
The max response, negative = inhibition was -2.71%.

With `C[C@@H]1C[C@H]2[C@@H]3C[C@H](F)C4=CC(=O)C=C[C@@]4(C)[C@]3(F)[C@H](O)C[C@]2(C)[C@@]1(O)C(=O)CO` as the compound, how does the max response, negative = inhibition read?
Its max response, negative = inhibition is -2.08%.
